Screening data: PubChem, National Center for Advancing Translational Sciences (NCATS)
A selection: hits, their analogues and other compounds. The true share with any hit is near 11%.
NS1 function inh – inhibitors of influenza NS1 protein function; AID 2326; actives 0.4% (n = 270,000); Potency, µM (doses to about 46.1 µM), for inactives: at the top dose activity, positive = more growth; calls by dose curve; also: actives are rising curves; nearly all actives have a fitted effect of over 50% in size
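S. cerevisiae expressing influenza A NS1, grown in glucose, washed, then diluted 1:100 into pH 6.0 -URA galactose medium with 23 nl compound. Growth recovery read as OD600; NS1-free strain serves as control.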
Pf growth 48h – inhibits P. falciparum growth in the first generation, 48 h | P. falciparum luciferase growth in erythrocytes, 48 h | Potency, µM (titrated, usually from 28.7 µM), for the others: at the top dose activity change, negative = inhibition, usual class: inhibitors | actives 5.9% (n = 310,000) | AID 504832; also: % is scaled to controls: 0 for no effect and ±100 for the full control effect
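Growth was read as firefly luciferase luminescence after a 48 h, 37 C, 5% CO2 exposure of compounds to reporter-bearing P. falciparum cultures (0.1% parasitemia, 2% hematocrit final) in Albumax-supplemented RPMI 1640.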
Sm TGR inh – inhibitors of Schistosoma mansoni thioredoxin glutathione reductase. Q962Y6. purified TGR, DTNB reduction, TNB absorbance 405 nm. Potency, µM (series often up to 114 µM), for the others: at the top dose activity change, negative = inhibition, usual class: inhibitors. actives 3% (n = 360,000). AID 485364; also: % is scaled to controls: 0 for no effect and ±100 for the full control effect; nearly all actives have a fitted effect of over 60% in size
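First, TGR (20 nM dispensed) and NADPH were mixed with compound. Second, a 15 min room-temperature incubation followed. Third, further NADPH and then DTNB were added to start the reaction. Finally, TNB absorbance was monitored kinetically.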
Pf growth 96h – P. falciparum growth inhibition at 96 hours | actives 6.9% (n = 320,000) | Potency, µM (top dose mostly 28.7 µM), for the others: top-dose activity change, negative = inhibition, actives largely listed as inhibitors | P. falciparum luciferase reporter growth, 96 h; also: % is scaled to controls: 0 for no effect and ±100 for the full control effect
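Readout is luminescence from an integrated firefly luciferase in P. falciparum. Red cells, 2% hematocrit and 0.05% parasitemia final, were cultured with compound through two parasite generations (96 hours) at 37 C, 5% CO2.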
AMA1-RON2 inh – inhibitors of Plasmodium falciparum AMA1-RON2 interaction; AlphaScreen AMA1-biotinylated RON2 peptide binding; AID 720542; actives 0.2% (n = 360,000); Potency, µM (highest dose often 58.2 µM), inactives show at the top dose activity change, negative = inhibition, usual class: inhibitors;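 also: 0% = vehicle wells and -100% = peptide control; nearly all actives have a fitted effect of over 45% in size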
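AMA1 (3D7) with his tag at 25 nM final met compounds first, then biotinylated RON2 peptide at 25 nM; detection used donor plus acceptor beads, 10 µg/mL apiece, read by AlphaScreen after 30 min at room temperature.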
* = called active by the depositor; ? = inconclusive; . = no result shown; [ ] = remark or other dose. Unless noted, calls follow the shape of the dose curve; as a rule, active = well fitted curve in the direction sought with a large enough effect; inconclusive = small, poorly fitted or top-dose-only effect, or another doubt; inactive = no such curve, though single readings can be large; an effect the other way counts as inactive or inconclusive. Potency is read from the fitted curve at half-maximal effect.

SMILES | NS1 function inh | Pf growth 48h | Sm TGR inh | Pf growth 96h | AMA1-RON2 inh
O=C(COC(=O)Cc1c(F)cccc1Cl)Nc1ccc2[nH]c(=O)[nH]c2c1 | . | . | . | . | 0%
CCOc1ccc(/C=N/NC(=O)Cc2csc(Nc3cccc(C(F)(F)F)c3)n2)c(OCC)c1 | 22% | 57% | 13% | 38% | 92%
CCc1ccc(-n2c(=O)c3sc4ccccc4c3n(CC(=O)NCc3ccccc3)c2=O)cc1 | . | . | 1% | . | .
COCCNC(=O)c1c(N)sc2c1CCCC2 | 9% | 9.3µM* | ? | ? | .
CC(=O)c1ccc(N2CCN(CC(O)COC(c3ccccc3)c3ccccc3C)CC2)cc1 (stereo not given) | -9% | 10µM* | 3% | ? | ?
CC1=NN(C(N)=S)C(=O)C1N=Nc1c(C)cc(C)cc1C (stereo not given) | -131% | . | -17% | 4.1µM* | -3%
CCOC(=O)c1c(C)oc2c1C(=O)c1ccccc1C2=O | -32% | 0.74µM* | -19% | -3% | -11%
CC(=O)Nc1ccc(C)cc1 | . | 17% | 0% | ? | -3%
COc1ccc(OC)c(CCNC(=O)c2sc3nc4n(c(=O)c3c2C)CCCC4)c1 | . | . | 5% | . | .
CC(C)(C)c1nnc(SCC(=O)c2ccccc2)n(N)c1=O | ? | 17% | -10% | 14% | 10%
Cc1ccc2[nH]c(=O)c(C3C(C#N)=C(N)Oc4c3ccc3cccnc43)cc2c1 (stereo not given) | -59% | ? | 16µM* | . | -11%
CCN(C(=O)c1cc2c(=O)oc3ccc(C)cc3c2s1)c1ccccc1C | . | . | 24% | . | .
Cn1nnc(NC(=O)c2ccc(C(C)(C)C)cc2)n1 | -66% | 9.3µM* | -4% | 0% | 8%
O=[N+]([O-])c1ccc(NC(=S)NCc2ccncc2)cc1 | . | 8% | -35% | ? | -13%
O=C(Nc1cccnc1Cl)C1CCCN(c2ncnc3c2nc2n3CCCCC2)C1 (stereo not given) | -28% | -10% | -3% | 12µM* | 22%
CCN(C(=O)COC(=O)c1nccnc1N)c1cccc2ccccc12 | . | . | . | . | 19%
CC(=O)c1ccc(OCCCC(=O)Nc2ccc(Cl)c(S(=O)(=O)N3CCOCC3)c2)cc1 | . | . | . | . | -4%
CCOc1ccc(C(=O)Nc2cc(C)on2)cc1OCC | -6% | 12µM* | 6% | -5% | -1%
O=C1C(Cl)=C(Nc2ccc(O)cc2)C(=O)c2ccccc21 | 1% | ? | 2.2µM* | -15% | -3%
CCN(CC)c1ccc(NC(=S)NC(=O)c2ccco2)cc1 | 0% | ? | 11µM* | 37% | ?
N#C/C(=C\c1cc([N+](=O)[O-])c(N2CCOCC2)cc1N1CCOCC1)c1nc2ccccc2[nH]1 | 5% | ? | -7% | 12µM* | 6%
COc1cccc(CNC(=O)C23CN(Cc4ccccc4)CC2C(c2ccc([N+](=O)[O-])cc2)=NO3)c1 (stereo not given) | -19% | ? | 6% | 15µM* | -23%
CN(C)c1ccc(CNC(=O)CCc2ccc(S(=O)(=O)N3CCCCCC3)cc2)cc1 | . | 12µM* | -3% | ? | ?
O=C(CSc1nnc(-c2cnccn2)n1Cc1ccco1)c1ccccc1 | -8% | 3% | 35µM* | 10% | -7%
COc1ccc(NC(=O)C2CCN(S(=O)(=O)c3cn(C)cn3)CC2)cc1Cl | . | . | 8% | . | .
SMILES | NS1 function inh | Pf growth 48h | Sm TGR inh | Pf growth 96h | AMA1-RON2 inh
Cc1cc2[nH]c(=O)c(=O)[nH]c2cc1S(=O)(=O)NC1CCC(C)CC1 (stereo not given) | 10% | ? | -15% | 0% | -2%
CCOc1ccc(N2C(=O)CN(CC(=O)OC)C2=S)cc1 | -3% | 12% | 0%[57.1 µM] | 42% | -9%
Cc1cccc(C)c1NC(=O)CN(C)C(=O)c1ccc(COc2ccccc2)cc1 | 8% | -1% | -21% | -3% | -10%
Cc1cc(Br)cn2c(Cc3ccsc3)c(C3CCCCC3)nc12 | . | . | . | . | -14%
O=C(CCCOc1ccc(Br)cc1)Nc1nnc(C2CC2)s1 | . | ? | -1% | -23% | 2%
Cc1ccc(CCNC(=O)C2CCCN(S(=O)(=O)c3cccc4nsnc34)C2)cc1 (stereo not given) | -9% | . | -24% | 4.1µM* | 20%
O=C(CS(=O)(=O)Cc1ccccc1)Nc1ccc(S(=O)(=O)N2CCOCC2)cc1 | -5% | -10% | 2% | -26% | 6%
COc1ccc(/C=C/C(=O)Nc2ccc(Cl)cc2Cl)cc1 | . | . | -4% | . | .
